Results taken from PubChem BioAssay (NCI).
The panel holds about 83,000 compounds, 20% with a hit somewhere; the sample as a whole holds those more often.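 A percent growth of 40 corresponds to 60% growth inhibition; 0 means no net growth; -100 means all cells died. Active threshold: below 10.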 Activity calls are given as the source filed them.

tested on: HL-60(TB) leukemia; experiment: NCI-60 one-dose screen, 48 h (100 = growth as untreated, 0 = no growth, -100 = all killed); details: 10 µM unless noted

SMILES | growth
Cc1ccc2oc(=O)cc(-c3nc4ccc([N+](=O)[O-])cc4[nH]3)c2c1 | 53.1% (inactive)
CC1Cc2c(N(C)C)ncnc2N(C)c2ccc(O)cc21 (stereo not drawn) | 81.1% (inactive)
Cc1ccc(C2C3CC4CCCCC4N3[C@@]3(C(=O)Nc4cc(Cl)ccc43)C2C(=O)c2nc3ccccc3[nH]2)cc1 (stereo partly drawn) | 1.4% (active)
O=C1c2ccccc2C(=O)c2c1ccc1[nH]c(CCl)nc21 | -37.4% (active)
CCc1c(C)c2cc(-n3c(-c4ccc(OC)cc4)csc3=N)c(O)c(C)c2oc1=O | -28.2% (active)
O=[N+]([O-])c1cccc(-c2nc3cc4nc5ccccc5[nH]c4cc3n2)c1 | 91.5% (inactive)
O=C(O)c1ccc(Br)nc1 | 94.4% (inactive)
O=C1c2ccccc2C(=O)N1/N=C/c1ccc2c(c1)OCO2 | 88.1% (inactive)
O=C(NCc1ccccc1)Nc1ccccc1CNc1nc(Nc2ccc(OCCN3CCCC3)cc2)ncc1Cl | 62.4% (inactive)
COc1ccc(/C=C/C(=O)C(=O)/C=C/c2ccc(OC)c(OC)c2)cc1OC | 35.4% (inactive)
COc1cc(-c2c3c(nc4c2c(C)nn4-c2ccccc2)-c2ccccc2C(=O)C3=O)cc(OC)c1OC | 68.8% (inactive)
O=C1/C(=C/c2ccccc2)SC(=S)N1CCc1ccc(O)cc1 | 94.9% (inactive)
C#CC[C@@H]1C[C@]2(C)[C@H]3CC[C@@H]4[C@H]5C(C(=C)C)CC[C@]5(C(=O)NCCCN5CCN(CCCN)CC5)CC[C@@]4(C)[C@]3(C)CC[C@H]2C(C)(C)[C@H]1OC(C)=O (stereo partly drawn) | -51.6% (active)
